High-throughput results: PubChem, National Center for Advancing Translational Sciences (NCATS)
FLuc counter: qHTS profiling assay for firefly luciferase inhibitor/activator using purifed enzyme and Km concentrations of substrates (counterscreen for miR-21 project). Luciferin 4-monooxygenase (Photinus pyralis), P08659. purified FLuc, Km substrates, luminescence inhibition. Potency, µM (series often up to 57.5 µM), for inactives: at the top dose activity change, negative = inhibition, hits mostly inhibitors. 6.9% of 360,000 active. AID 588342, 2011;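 note: plate controls were vehicle for no effect and reference inhibitor for full effect; nearly all actives have a fitted effect of over 55% in size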
Target sequence (P08659 whole entry, looked up): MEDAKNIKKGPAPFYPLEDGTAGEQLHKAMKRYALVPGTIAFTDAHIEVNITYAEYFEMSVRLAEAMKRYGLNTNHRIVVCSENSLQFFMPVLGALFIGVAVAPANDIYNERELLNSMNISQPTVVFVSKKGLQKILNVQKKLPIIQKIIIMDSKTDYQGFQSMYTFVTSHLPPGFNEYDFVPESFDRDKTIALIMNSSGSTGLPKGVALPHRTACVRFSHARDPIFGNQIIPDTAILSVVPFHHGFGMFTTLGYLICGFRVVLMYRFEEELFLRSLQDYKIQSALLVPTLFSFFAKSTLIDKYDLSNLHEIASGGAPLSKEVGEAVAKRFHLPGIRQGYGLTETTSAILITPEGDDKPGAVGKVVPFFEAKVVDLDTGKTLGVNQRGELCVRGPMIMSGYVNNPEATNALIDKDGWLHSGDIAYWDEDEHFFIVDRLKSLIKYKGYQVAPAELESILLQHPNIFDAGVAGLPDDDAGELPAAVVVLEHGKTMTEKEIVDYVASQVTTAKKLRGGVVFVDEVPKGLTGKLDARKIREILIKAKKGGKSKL
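Purified P. pyralis luciferase (10nM final) with 10uM D-luciferin and 10uM ATP (Km levels) in 50mM Tris acetate pH 7.5, 10mM Mg acetate, 0.01% Tween-20, 0.05% BSA; qHTS 6-point titration, ~60 µM downward; luminescence read.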
Rab9 prom act: qHTS Assay for Rab9 Promoter Activators. 2.8% of 320,000 active. Huh7 Rab9 promoter-luciferase reporter, luminescence, 24 h. Potency, µM (doses to about 9.22 µM), inactives show top-dose activation, negative = inhibition, actives largely listed as activators. AID 485297, 2010; note: % of control where 0% means no effect; nearly all actives have a fitted effect of over 60% in size
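Cells were plated at 1500 per well in reduced-serum medium with 10% FBS and left 2 h. Compound in DMSO was then added for 24 h at 37 °C. Reporter signal was read by luminescence after 10 min with luciferase detection reagent.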
ELG1 repair inh: qHTS screen for small molecules that inhibit ELG1-dependent DNA repair in human embryonic kidney (HEK293T) cells expressing luciferase-tagged ELG1 | 2.3% of 330,000 active | Potency, µM (series often up to 46.1 µM), inactives show top-dose activity change, negative = inhibition, actives largely listed as inhibitors | HEK293T ELG1-luciferase reporter, luminescence, 16 h; DNA damage induced by 5-fluorouridine | AID 504467, 2011; note: % is set by controls: 0 for no effect and ±100 for the full control effect; nearly all actives have a fitted effect of over 55% in size
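Luminescence from the luciferase reporter, measured 30 min after ONE-Glo reagent at room temperature, was the read-out. Beforehand, 2,000 cells per well were exposed for 16 hr at 37 °C to 5-fluorouridine together with compound or vehicle.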
ELG1 genotox: qHTS screen for small molecules that induce genotoxicity in human embryonic kidney (HEK293T) cells expressing luciferase-tagged ELG1 | HEK293T ELG1-luciferase reporter, luminescence, 16 h | Potency, µM (top dose mostly 46 µM), inactives show at the top dose activity change, positive = activation, most hits filed as activators | 1.3% of 330,000 active | AID 504466, 2011; note: % of control where 0% means no effect; nearly all actives have a fitted effect of over 60% in size
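Screening used a luciferase reporter fused to human ELG1 in HEK293T cells. Luminescence was read on a CCD plate imager after 16 hr exposure and 30 min ONE-Glo incubation.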
SMN2 splice up: qHTS Assay for Enhancers of SMN2 Splice Variant Expression; HEK293 SMN2-luciferase splicing reporter, luminescence, 30-36 h; Potency, µM (top dose mostly 46.1 µM), for the others: at the top dose activity change, positive = activation, hits mostly activators; 2.8% of 210,000 active; AID 1458, 2008; note: % of control where 0% means no effect; nearly all actives have a fitted effect of over 55% in size
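qHTS luciferase splicing reporter: luminescence rises when SMN2 exon 7 is included in transfected HEK293 cells. Compound exposure lasted 30-36 h at 37C, with 4.5 mM final sodium butyrate as control, followed by a ONE-Glo read.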
NPC1 prom act: qHTS Assay for NPC1 Promoter Activators; 2.4% of 320,000 active; Potency, µM (doses to about 9.22 µM), for inactives: at the highest dose activation, hits mostly activators; Huh7 NPC1 promoter luciferase reporter, 24 h; note: % of control where 0% means no effect; nearly all actives have a fitted effect of over 60% in size
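Huh7 reporter cells (NPC1 promoter driving luciferase) are dosed with compound for 24 h at 37 °C, 5% CO2; luciferase detection reagent is then added and luminescence measured after 10 min at ambient temperature.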
* marks the source's active call; other numbers are inactive results; ? = inconclusive; / = not tested or not shown; [ ] = dose if it differs, or a comment. In the library only some 9.3% were active in any assay of this set; here they are far more common. Calls come from the whole dose curve; as a rule, active = well fitted curve in the direction sought with a large enough effect; inconclusive = small, poorly fitted or top-dose-only effect, or another doubt; inactive = no such curve, though single readings can be large; an effect the other way counts as inactive or inconclusive. Potency is the fitted concentration of half-maximal effect.

SMILES | FLuc counter | Rab9 prom act | ELG1 repair inh | ELG1 genotox | SMN2 splice up | NPC1 prom act
COc1ccc(CCNC(=O)CCc2c(C)nc3c(c(C)nn3-c3ccccc3)c2C)c(OC)c1 | 2% | / | / | / | 4% | /
O=C(Cc1ccc(Cl)cc1)c1c[nH]c(C(=O)NCCCN2CCOCC2)c1 | -3% | 8% | 11% | -1% | 2% | -1%
C/C(=N\NC(=O)c1ccc(O)cc1)c1cccc(NC(=O)c2ccccc2C)c1 | 2.7µM* | ? | 29% | 7% | / | 0%
O=S1(=O)CCN(Cc2csc(-c3cccs3)n2)CC1 | 19µM* | 1.8µM* | ? | ? | / | 1.3µM*
O=C(NCC1CCCO1)C1CCN(C2CCN(C(=O)Cc3ccsc3)CC2)CC1 (configuration not stated) | 0% | 12% | 20% | 1% | / | -1%
COc1cccc(NC(=O)Nc2nc(-c3ccc(OC)c(OC)c3)cs2)c1 | ? | -7% | 4.1µM* | -26% | / | -15%
O=C(NCCc1ccccn1)c1ccc(OC(F)F)cc1 | 11µM* | 0.79µM* | ? | ? | 11µM* | 1.4µM*
CC(=O)/C=C/n1c(=S)oc2ccccc21 | 5.4µM* | -41% | ? | -11% | -10%[1.84 µM] | -36%
Clc1ccc(-c2nc3c4cnn(-c5ccccc5Br)c4ncn3n2)c(Cl)c1 | -17% | / | / | / | -2% | /
Nc1c(C(=O)N2CCCC2)sc2nc3c(cc12)CCCCCC3 | ? | 4µM* | ? | 14% | 14µM* | 3.2µM*
C[C@H](CO)N1C[C@H](C)[C@@H](CN(C)Cc2ccc(-c3ccccc3)cc2)Oc2c(NS(=O)(=O)c3cn(C)cn3)cccc2C1=O | / | / | 22% | 0% | / | /
COC(=O)CCC(=O)c1oc2ccc(Br)cc2c1N | 7.6µM* | 19% | ? | ? | 11% | 21%
Clc1ccccc1OCc1nc(-c2ccncc2)no1 | 11µM* | 2µM* | ? | ? | 13µM* | 2.8µM*
CCOC(=O)c1[nH]c2ccc(F)cc2c1NC(=O)C(C)N1CCc2cc(OC)c(OC)cc2C1 (configuration not stated) | 0% | -1% | 4.1µM* | -25% | 14% | -4%
CC(C)(C)C(=O)Nc1cccc(C(=O)c2cccc(NC(=O)C(C)(C)C)c2)c1 | ? | 3% | ? | -7% | 2% | -2%
C(=N\Nc1nc(Nc2ccccc2)nc(N2CCCCC2)n1)/c1ccco1 | 6µM* | 26% | ? | -11% | / | 5%
COc1cc(/C(C)=N/Nc2ccc(C(=O)O)cc2)cc(OC)c1OC | ? | ? | ? | ? | 16µM* | ?
CCN(C(=O)c1ccc(NC(=O)Cc2ccccc2)cc1)c1ccccc1 | -2% | -3% | -12% | -1% | / | -1%
O=C(Nc1cccc([N+](=O)[O-])c1)C(=O)N1CCCCC1 | ? | 1.3µM* | ? | ? | 18µM* | ?
O=C(NCc1ccc(F)cc1)c1cnc2sccn2c1=O | -1% | 2% | 3% | 0% | -5% | 0%
Cc1sc(NC(=O)/C=C/c2ccco2)c(C(=O)O)c1C | 5.4µM* | ? | ? | ? | / | ?
COc1cccc(/C=C2\SC(=S)N(NC(=O)c3ccncc3)C2=O)c1 | 2% | -3% | -15% | 1% | / | 0%
CC(=O)c1ccc(Nc2ccc(-c3ccccc3C)nn2)cc1 | 9.5µM* | 1.6µM* | ? | ? | 11µM* | ?
CC(C)(C)c1ccc(C(=O)Nc2ccc(C(=O)OCc3cc(=O)n4ccsc4n3)cc2)cc1 | -2% | / | / | / | / | /
Cc1ccc(NC(=O)c2cnccn2)cc1C | 11µM* | 3.2µM* | ? | ? | / | 3.2µM*
SMILES | FLuc counter | Rab9 prom act | ELG1 repair inh | ELG1 genotox | SMN2 splice up | NPC1 prom act
COc1ccc(C(=O)N(Cc2cc(OC)c(OC)c(OC)c2)CC2CCCO2)cc1 (configuration not stated) | -8% | / | / | / | 1% | /
O=C(O)c1cc(Cl)c(Cl)cc1C(=O)Nc1cccnc1 | -17% | -7% | 3% | 2% | 10% | 0%
CCc1ccc2c(COC(=O)C3CC(=O)N(CCc4ccccc4)C3)cc(=O)oc2c1 (configuration not stated) | -6% | -1% | ? | 3% | / | -2%
O=C(NC(=S)Nc1ccccc1N1CCN(C(=O)c2ccccc2)CC1)c1cccs1 | 5% | -8% | ? | 9% | / | -8%
O=C(O)c1cccc(NC(=S)NC(=O)c2ccncc2)c1 | ? | 2% | 14% | 4% | 8% | -1%
CC(C)OC(=O)NCCOC(=O)Nc1cccc(Cl)c1 | -5% | 7% | -8% | -3% | -34% | -6%
CC(=O)Nc1nc(C)cs1 | -2% | 0% | 10% | 4% | -7% | -5%
COc1ccc(-c2csc(NC(=O)CCn3cnc4ccccc4c3=O)n2)cc1OC | -2% | 1% | 7.3µM* | -1% | -8% | -7%
CCOC(=O)Cn1nnc(-c2ccc(S(C)(=O)=O)cc2)n1 | 0% | 3% | 6% | 0% | -10% | -2%
O=C1N=C(N2CCCCC2)S/C1=C\c1ccc(Cl)cc1 | -20% | 7% | ? | 15% | / | 11%
COc1ccc(CN(C)C(=O)c2cccc(S(=O)(=O)N3CCc4ccccc43)c2)c(OC)c1 | 5% | -1% | ? | -11% | / | -1%
COC(=O)[C@H](CC(C)C)NC(=O)Cn1cnc2c(OCc3ccccc3)ncnc21 | / | / | 15% | 2% | / | /
COc1ccc(/C(C)=N/Nc2nccnc2Cl)cc1 | 7.6µM* | 1.8µM* | ? | ? | / | ?
O=C1OCC2OC(O)C(O)C(O)C2OC(=O)c2cc(O)c(O)c(O)c2-c2c(O)c(O)c3oc(=O)c4c(c(O)c(O)c5oc(=O)c2c3c54)-c2c1cc(O)c(O)c2O (configuration not stated) | 27µM* | -12% | 11% | 1% | / | -3%
Cc1ccc(NC(=O)c2ccc3c(c2)CCN3S(C)(=O)=O)cc1C | 15µM* | 4µM* | -4% | 9% | / | 2.5µM*
C/C(=N\Nc1cc(N2CCOCC2)ncn1)c1cccc([N+](=O)[O-])c1 | -18% | 21% | -13% | 1% | 11µM* | 18%
COc1ccc(-c2nn(-c3ccccc3)cc2C#N)cc1 | 5.4µM* | 3.5µM* | ? | ? | -2% | ?
Cc1cc(C(=O)CN2CCCCC2)c(C)n1-c1ccc(F)cc1 | ? | ? | ? | 13% | ? | ?
O=[N+]([O-])c1ccc2nc(-c3ccccc3[N+](=O)[O-])[nH]c2c1 | ? | 12% | 26% | -12% | -5% | 1%
O=C(C[C@H]1C/C=C\CC[C@@H](Cc2ccc(F)cc2)C(=O)OC[C@H]2CCCN2C1=O)N[C@H](CO)Cc1ccccc1 | / | / | 23µM* | -4% | / | /
Clc1ccc(N2CCN(c3cnc4ccccc4n3)CC2)cc1 | 17µM* | ? | ? | ? | -9% | ?
O=C(OCc1ccc(O)cc1)c1c(-c2ccsc2)oc2ccc(N3CCOCC3)cc12 | -13% | 3% | ? | -5% | / | -4%
